Values without a mark were called inactive. Inconclusive results are not listed. Activity calls are given as the source filed them. Unless noted, calls follow the shape of the dose curve; as a rule, active = well fitted curve in the direction sought with a large enough effect in the repeat runs; inconclusive = weak or mixed curves; inactive = flat fitted curve, though single readings scatter.

A short description of assay [1]: qHTS assay to test for compound auto fluorescence at 535 nm (green) in HEK293 cells (AID 720680).
The nature of assay [2]: qHTS assay to test for compound auto fluorescence at 460 nm (blue) in HEK293 cell free culture (AID 720681). In short, it runs like this:
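Blue fluorescence (Ex 405/Em 460 nm, triamterene-equivalent) was read immediately after pin transfer of compound or DMSO into medium (DMEM, 10% FBS) without cells.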
A general note: Quantitative high-throughput screening tests each substance at several concentrations.

Assay [3] in a line: qHTS assay to test for compound auto fluorescence at 535 nm (green) in HEK293 cell free culture (AID 720682). The method in brief: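 Intrinsic compound fluorescence is measured in culture medium containing 10% FBS, with excitation at 485 nm and detection at 535 nm, referenced to fluorescein.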
Assay [4] is described as follows: qHTS assay to test for compound auto fluorescence at 590 nm (red) in HepG2 cell free culture (AID 720684). In short, it runs like this:
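Cell-free; medium MEM + 10% FBS; compound or DMSO added by pintool; read Ex 540/Em 590 nm; Rose Bengal sodium as red reference fluorophore.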

Assay [5] is described as follows: qHTS assay to test for compound auto fluorescence at 535 nm (green) in HepG2 cell free culture (AID 720686).
A short description of assay [6]: qHTS assay to test for compound auto fluorescence at 460 nm (blue) in HepG2 cells (AID 720687). The method in brief: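 Blue-channel autofluorescence (Ex/Em 405/460 nm, triamterene-equivalent) was measured after 1 hr compound exposure at 37 C, 5% CO2. Cells were HepG2, plated overnight at 37 C in MEM plus 10% FBS.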
For assay [7], the target named is Glucocorticoid receptor (Homo sapiens) (UniProt P04150). Description: qHTS assay to identify small molecule agonists of the glucocorticoid receptor (GR) signaling pathway (AID 720691; active = well fitted activation curve with a large enough effect in the signal ratio in the repeat runs, not every such curve was filed as active; the % refers to the signal ratio). In short, it runs like this:
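Steps: seed GR-bla HeLa cells, incubate 4 h at 37 C/5% CO2; pin-transfer DMSO-dissolved compounds; incubate 18 h at 37 C; add LiveBLAzer B/G FRET substrate; after 2 h at room temperature, measure fluorescence.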

For assay [8] the target is unchanged. Description: qHTS assay to identify small molecule antagonists of the glucocorticoid receptor (GR) signaling pathway (AID 720692; active = well fitted inhibition curve with a large enough effect in the signal ratio in the repeat runs, not every such curve was filed as active; the % refers to the signal ratio; also: potency is read from the fitted curve at half-maximal effect). In short, it runs like this: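 Antagonism was scored as loss of dexamethasone-driven (5 nM final) reporter signal in HeLa cells bearing a glucocorticoid response element–beta-lactamase construct, after 18 h compound exposure at 37 C and 2 h FRET substrate loading.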

Assay [9] in a line: qHTS assay to test for compound auto fluorescence at 460 nm (blue) in HepG2 cell free culture (AID 720685). The method in brief: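 Cell-free plates of MEM plus 10% FBS received 23 nL compound or DMSO vehicle; blue-channel (405/460 nm) intensity scored against triamterene as reference fluorophore.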
% is scaled to controls: 0 for no effect and ±100 for the full control effect.

Sequence of Glucocorticoid receptor (Homo sapiens) (P04150 whole entry, looked up): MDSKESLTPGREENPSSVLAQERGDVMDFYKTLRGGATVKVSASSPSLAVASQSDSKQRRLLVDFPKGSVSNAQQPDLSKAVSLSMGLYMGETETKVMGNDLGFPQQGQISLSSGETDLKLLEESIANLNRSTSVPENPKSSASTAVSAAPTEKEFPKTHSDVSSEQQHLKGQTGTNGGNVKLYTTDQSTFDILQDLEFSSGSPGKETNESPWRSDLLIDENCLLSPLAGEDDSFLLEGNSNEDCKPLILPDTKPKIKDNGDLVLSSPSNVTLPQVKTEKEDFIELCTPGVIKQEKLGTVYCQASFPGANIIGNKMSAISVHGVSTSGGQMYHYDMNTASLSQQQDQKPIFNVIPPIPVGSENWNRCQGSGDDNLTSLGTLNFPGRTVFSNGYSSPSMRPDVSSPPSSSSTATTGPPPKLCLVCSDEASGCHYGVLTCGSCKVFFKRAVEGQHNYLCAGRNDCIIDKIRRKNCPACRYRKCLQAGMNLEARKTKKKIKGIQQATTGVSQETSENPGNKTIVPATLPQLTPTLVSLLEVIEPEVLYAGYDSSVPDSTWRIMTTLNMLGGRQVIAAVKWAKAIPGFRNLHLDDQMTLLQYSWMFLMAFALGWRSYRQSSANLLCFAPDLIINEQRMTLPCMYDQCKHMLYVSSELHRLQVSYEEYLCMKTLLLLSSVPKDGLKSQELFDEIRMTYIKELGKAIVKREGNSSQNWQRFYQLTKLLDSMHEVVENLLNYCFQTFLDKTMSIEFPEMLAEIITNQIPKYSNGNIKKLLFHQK

`OCC(O)CS` (stereo unspecified): the result in assay [1], in assay [3], in assay [4], in [5] and in assay [7] was inactive. Further, the Potency entry in assay [2], in assay [6] and in assay [8] was “inactive” in each case.

On to `C[Si](C)(C)N[Si](C)(C)C`, for which the outcome in [1], in assay [3], in assay [4], in assay [5] and in assay [7] was inactive. For the same compound, the Potency result in assay [2], in assay [9], in assay [6] and in [8] was “inactive” throughout.

As for `CCc1cccc(O)c1`, the outcome in assay [1], in assay [3], in assay [4] and in [5] was inactive. Further, the Potency entry in [2] and in [6] was “inactive” each time.

Turning to `C=CC(=O)NCOCCCC`, the outcome in assay [1], in assay [3], in assay [4], in assay [5] and in assay [7] was inactive. For the same compound, the Potency entry in assay [2], in assay [6] and in [8] was “inactive” in each case.

Regarding `CC(=O)OCc1ccc2c(c1)OCO2`, the outcome in [1], in assay [3], in assay [4], in assay [5] and in assay [7] was inactive. In addition, the Potency entry in assay [2], in assay [9], in assay [6] and in assay [8] was “inactive” each time.

With `CCOC(=O)c1ccc(O)cc1`, the result in [1], in assay [3], in assay [4], in assay [5] and in assay [7] was inactive. Also, the Potency result in assay [2], in assay [9], in assay [6] and in assay [8] was “inactive” each time.

In the case of `CC/C=C(\C(=O)N[C@@H]1C(=O)N2C(C(=O)OCOC(=O)C(C)(C)C)=C(COC(N)=O)CS[C@H]12)c1csc(N)n1`, the result in assay [1], in assay [3], in assay [4], in assay [5] and in assay [7] was inactive. Moreover, the Potency entry in assay [2], in [6] and in assay [8] was “inactive” throughout.

For `COc1cc(NC(=O)CC(C)=O)c(OC)cc1Cl`, the call in [1], in assay [3], in [4], in assay [5] and in assay [7] was inactive. In addition, the Potency entry in [2], in assay [9] and in [6] was “inactive” each time. Moreover, the Potency in assay [8] is 54.9 µM (active).

Regarding `Cc1ccc(Cl)cc1`, the compound was called inactive in [1], in assay [3], in assay [4], in assay [5] and in assay [7]. The Potency entry in assay [2], in [9], in assay [6] and in [8] was “inactive” in each case.

In the case of `O=C1OC(=O)c2c(Cl)c(Cl)c(Cl)c(Cl)c21`, the result in assay [1], in assay [3], in assay [4] and in [5] was inactive. In addition, the Potency result in assay [2], in [9] and in assay [6] was “inactive” each time.

For `C1CCCNCC1`, the call in assay [1], in assay [3], in assay [4], in assay [5] and in [7] was inactive. Also, the Potency entry in assay [2], in assay [9], in [6] and in assay [8] was “inactive” throughout.

As for `CCCCCCCCCCCC(=O)N(C)CC(=O)O`, the compound was classed as inactive in assay [1], in assay [3], in assay [4], in assay [5] and in [7]. Besides, the Potency entry in assay [2], in assay [9] and in assay [6] was “inactive” in each case. The activity change, negative = inhibition in [8] is -13% [at 7.04 µM].

`OB(O)O`: the outcome in assay [1], in assay [3], in assay [4], in assay [5] and in assay [7] was inactive. Besides, the Potency result in [2], in assay [9], in [6] and in assay [8] was “inactive” throughout.

Consider `CC(C)c1ccc(C(C)C)cc1`, for which the compound was called inactive in assay [1], in assay [3], in assay [4], in assay [5] and in assay [7]. For the same compound, the Potency result in [2], in assay [6] and in assay [8] was “inactive” each time.

On to `COc1ccccc1[N+](=O)[O-]`, for which the outcome in assay [1], in assay [3], in assay [4] and in [5] was inactive. In addition, the Potency result in [2], in [9] and in assay [6] was “inactive” in each case.

Regarding `CN1CCCC1=O`, the result in assay [1], in [3], in assay [4] and in [5] was inactive. Moreover, the Potency result in [2] and in assay [6] was “inactive” throughout.

With `N#CCC(=O)O`, the outcome in [1], in [3], in assay [4], in assay [5] and in assay [7] was inactive. In addition, the Potency entry in assay [2], in assay [9], in assay [6] and in [8] was “inactive” throughout.

Consider `Nc1cccc(N)n1`, for which the result in assay [1], in assay [3], in [4], in assay [5] and in assay [7] was inactive. The Potency result in assay [2] and in [9] was “inactive” in each case.

`CCCCCNCCCCC`: the call in [1], in assay [3], in [4] and in [5] was inactive. Further, the Potency entry in assay [2], in assay [9] and in [6] was “inactive” in each case.

In the case of `CCOC(=O)CC(=O)OCC`, the result in assay [1], in assay [3], in assay [4], in assay [5] and in assay [7] was inactive. For the same compound, the Potency result in assay [2], in assay [6] and in assay [8] was “inactive” throughout.

As to `O=Cc1ccc(CO)o1`, the compound was classed as inactive in assay [1], in assay [3], in assay [4], in [5] and in [7]. Also, the Potency result in assay [2], in assay [6] and in assay [8] was “inactive” in each case.

In the case of `CN1Cc2c(N)cccc2C(c2ccccc2)C1` (stereo unspecified), the outcome in assay [1], in assay [3], in assay [4], in [5] and in [7] was inactive. Besides, the Potency result in assay [2], in assay [6] and in [8] was “inactive” in each case.

Consider `CC(=O)OC/C=C(\C)CCC=C(C)C`, for which the outcome in assay [1], in [3], in [4], in assay [5] and in assay [7] was inactive. Moreover, the Potency entry in assay [2], in assay [9], in [6] and in [8] was “inactive” throughout.

For `Cc1nnc(NS(=O)(=O)c2ccc(N)cc2)s1`, the compound was classed as inactive in [1], in assay [3], in assay [4] and in assay [5]. For the same compound, the Potency entry in assay [2], in assay [9] and in assay [6] was “inactive” throughout.

Take `CC(=O)c1nccs1`: the call in assay [1], in [3], in assay [4], in [5] and in assay [7] was inactive. The Potency result in assay [2], in assay [9], in assay [6] and in assay [8] was “inactive” throughout.

For the compound `CO[Si](CCCNCCN)(OC)OC`, the call in assay [1], in assay [3], in assay [4] and in [5] was inactive. Further, the Potency entry in assay [2] and in assay [6] was “inactive” in each case.

As for `COc1ccc2cc3[n+](cc2c1OC)CCc1cc2c(cc1-3)OCO2`, the compound was classed as inactive in [1], in assay [3], in assay [4], in assay [5] and in assay [7]. The Potency result in [2], in [9] and in assay [6] was “inactive” throughout.

On to `CC(=O)OC[C@H]1O[C@@](COC(C)=O)(O[C@H]2O[C@H](COC(C)=O)[C@@H](OC(C)=O)[C@H](OC(C)=O)[C@H]2OC(C)=O)[C@@H](OC(C)=O)[C@@H]1OC(C)=O`, for which the call in assay [1], in [3], in assay [4], in assay [5] and in assay [7] was inactive. Moreover, the Potency entry in [2], in assay [6] and in [8] was “inactive” in each case.

Take `CC/C(C)=N/O`: the result in assay [1], in [3], in [4], in assay [5] and in assay [7] was inactive. The Potency entry in [2], in assay [9], in [6] and in assay [8] was “inactive” in each case.

Consider `Cc1cc(C)c(O)c(C)c1`, for which the outcome in assay [1], in [3], in [4], in assay [5] and in [7] was inactive. The Potency result in [2], in assay [9], in [6] and in assay [8] was “inactive” each time.

As to `O=C1CCCCCCCCCCC1`, the result in assay [1], in [3], in assay [4], in assay [5] and in assay [7] was inactive. Moreover, the Potency entry in assay [2], in assay [9], in assay [6] and in assay [8] was “inactive” each time.

Source of the values: PubChem BioAssay (Tox21).
